Activity calls are given as the source filed them. The calls were made as follows: active = hit-call score of the fitted dose curve at least 0.9, where 1 is the maximum; inactive = score below 0.9.

Read-out in this assay: CYP2E1 (gene 1571)
Nature of the assay: LTEA_HepaRG_CYP2E1: Life Technologies and Expression Analysis (LTEA) Assay for CYP2E1 using HepaRG (AID 2283485). Conditions: mRNA level, 48 h; actives raise or lower the signal. The procedure: LTEA_HepaRG is a cell based, multiplexed-readout assay that uses HepaRG, a human liver cell line, with measurements taken at 48 hours after chemical dosing on a 96-well plate.LTEA_HepaRG_CYP2E1 is one of 102 assay component(s) measured in the LTEA HepaRG cell culture assay. It is a marker of NR mediated metabolism.Data from the assay component LTEA_HepaRG_CYP2E1 was analyzed into 1 endpoint. This assay endpoint, LTEA_HepaRG_CYP2E1, was analyzed with bidirectional fitting relative to DMSO as the negative control and baseline of activity. Using a type of inducible reporter, measures of mRNA induction for gain or loss-of-signal activity can be used to understand regulation of transcription factor activity. To generalize the intended target to other relatable targets, this assay endpoint is annotated to the cyp intended target family, where the subfamily is xenobiotic metabolism.
A total of 1060 chemcials from the ToxCast library were tested in eight-point concentration-response experiments. Cell culture and cytotoxicity assays were conducted at Thermo Fisher Scientific's Custom Services facility (Madison, WI). A single lot of human HepaRG cells (Thermo Fisher Scientific, Frederick, MD) was used for the cell culture experiments. 96-well format collagen type I coated plates of human HepaRG cells were prepared using established methods. Briefly, cryopreserved HepaRG cells were thawed, plated at a density of approximately 100,000 cells/well in HepaRG Thaw, Plate, and General Purpose media (HPRG770, Thermo Fisher Scientific), and incubated for 48 hours. 0.5% DMSO was selected as vehicle control to balance the requisite need of DMSO in HepaRG cultures to maintain differentiation (for example, baseline metabolism, proportions of hepatocytes vs. cholangiocytes), while enabling further hepatic receptor pathway activation (for example, PXR and CAR) in response to chemical exposure. 48 hours after plating, the culture medium was replaced with HepaRG Serum-Free Incudtion Media. Cells were exposed to each test chemical in duplicate and maintained in CO2 incubators for another 48 hours. Chemical plates were thawed to room temperature and 200x concentrations of treatment groups were prepared. 8-point conentration-reponse curves were made with the highest exposure at 100 uM, followed by half-log dilutions, all in 0.5% DMSO. Each test plate contained variouse controls, induction positive controls (1mM phenobarbital), cytotoxicity positive controls ([…] aflatoxin B1), vehicle controls (0.5% DMSO), and total lysis controls (0.5% DMSO). Cell morphology images were taken using an Essen IncuCyte FLR automated microscope, with six 96-well plates imaged in about 24 minutes. Images were captured and exported and JPEG files. Spent culture media was transfered to black-well plates for the LDH assay, and remaining media was sorted at -80 C for later use. Cells were treated with RLT buffer and frozen until shipped for gene expression analysis. Total RNA was isolated from the cell suspension in 75 uL of Buffer RLT (Qiagen, Germantown, MD 20874) by Quintiles/Expression Analysis (Durham, NC) using a custom isolation procedure. Total RNA from each plate well was transferred to a preamplification plate. Fluidigm's 96.96 Dynamic ArrayTM (Fluidigm, Amsterdam, the Netherlands) technology was used for gene expression analyses by quantitative reverse transcription polymerase chain reaction (qRT-PCR, performed by Quintiles/Expression Analysis, Durham, NC)89. Standard TaqManTM Assays (Applied Biosystems/ThermoFisher Scientific, Foster City, CA) were used to assess the expression of 93 genes selected based on their selectivity and sensitivity to important hepatic receptors known to be modulated by environmental chemicals; importance in human hepatocyte functionality; and hepatotoxicity. […]
`Cc1ccc(N)cc1N`: the concentration at half-maximal activity (AC50) is 18.6 µM (active).

Take `CC(Cc1ccc(OCC(=O)O)cc1)NCC(O)c1csc(C(F)(F)F)n1` (stereo not given): the result was inactive.

Take `ClC(Cl)c1ccccc1`: the compound was classed as inactive.

As for `COCCOCCO`, the call was inactive.

Consider `O=[N+]([O-])c1ccccc1`, for which the outcome was inactive.

As for `CCC1(c2ccccc2)C(=O)N=C(O)NC1=O` (stereo not given), the compound was called inactive.

Consider `O=C(O)C(Cl)Cl`, for which the compound was called inactive.

Take `CCCCN(CCCC)N=O`: the call was inactive.

On to `OCC1CO1` (stereo not given), for which the compound was called inactive.

Turning to `[N-]=[N+]=[N-]`, the AC50 is 67.1 µM (active).

Take `Cc1cccc(N)c1`: the result was inactive.

Take `CC(Cl)(Cl)C(=O)O`: the compound was classed as inactive.

On to `CC(C)(C)OOC(C)(C)C`, for which the call was inactive.

As to `O=[N+]([O-])c1ccc(Cl)c(Cl)c1`, the call was inactive.

Regarding `c1ccc(OP(Oc2ccccc2)Oc2ccccc2)cc1`, the compound was called inactive.

For the compound `CCCCN(CCCC)SN(C)C(=O)Oc1cccc2c1OC(C)(C)C2`, the AC50 is 41.5 µM (active).

For `ClC(Cl)(Cl)c1ccccc1`, the compound was called inactive.

As to `O=P(Oc1ccccc1)(Oc1ccccc1)Oc1ccccc1`, the AC50 is 26.2 µM (active).

Consider `Cc1ccc([N+](=O)[O-])cc1C`, for which the compound was classed as inactive.

As to `O=C(O)C1C(C(=O)O)C2(Cl)C(Cl)=C(Cl)C1(Cl)C2(Cl)Cl` (stereo not given), the compound was called inactive.

With `CCC(C)(C)c1ccc(O)cc1`, the result was inactive.

In the case of `O=P1(N(CCCl)CCCl)NCCCO1` (stereo not given), the call was inactive.

Turning to `CCOS(=O)(=O)OCC`, the result was inactive.

On to `CCCCCCCc1ccc(O)cc1`, for which the result was inactive.

Regarding `Nc1ccc(Cl)cc1`, the outcome was inactive.

For the compound `CCNc1nc(Cl)nc(NC(C)(C)C)n1`, the AC50 is 26.6 µM (active).

Turning to `ClC1=C(Cl)C2(Cl)C3C(Cl)C(Cl)CC3C1(Cl)C2(Cl)Cl` (stereo not given), the half-maximal activity concentration (AC50) was 27.7 µM (active).

`c1cc2c3c(cccc3c1)CC2`: the half-maximal activity concentration (AC50) was 0.391 µM (active).

For the compound `CCOc1ccc(C(C)(C)COCc2cccc(Oc3ccccc3)c2)cc1`, the half-maximal activity concentration (AC50) is 26 µM (active).

As for `CN(C)C(=O)Cl`, the outcome was inactive.

As for `CCOC(=O)c1ccccc1C(=O)OCC`, the result was inactive.

As for `c1ccc2c(c1)Nc1ccccc1S2`, the concentration at half-maximal activity (AC50) was 66.2 µM (active).

With `CCOP(=S)(Oc1ccc([N+](=O)[O-])cc1)c1ccccc1` (stereo not given), the AC50 was 37.3 µM (active).

On to `CCN(CC)c1ccccc1`, for which the result was inactive.

As to `CCCN(CCC)c1c([N+](=O)[O-])cc(C(C)C)cc1[N+](=O)[O-]`, the half-maximal activity concentration (AC50) was 67 µM (active).

As to `Nc1cc2c3c(c1)C(c1ccccc1)=N[C@@H](NC(=O)c1cccnc1)C(=O)N3CC2`, the AC50 is 12.2 µM (active).

As for `Nc1ccc2ccccc2c1`, the AC50 was 33.8 µM (active).

In the case of `CCCCc1ccccc1`, the call was inactive.

With `CCOP(=S)(OCC)SCSCC`, the compound was classed as inactive.

In the case of `CSC(C)(C)C=NO`, the outcome was inactive.

The record behind these values is PubChem BioAssay (EPA / NIEHS).
